Hits are enriched below; roughly 17% of the tested compounds scored in any of these assays.
HT1080-NT tox – qHTS for induction of synthetic lethality in tumor cells producing 2HG: qHTS for the HT-1080-NT fibrosarcoma cell line | actives 1.6% (n = 360,000) | AID 686970, 2013 | Potency, µM (titrated, usually from 46.1 µM), without a hit: at the top dose activity, negative = less viability, usual class: cytotoxic | HT-1080-NT fibrosarcoma viability, CellTiter-Glo ATP luminescence, 48 h;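 further: NT is the 2HG producing partner of a matched IDH1 knockdown line; 0% = DMSO-treated cells and -100% = media-only wells without cells; nearly all actives have a fitted effect of over 55% in size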
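Toxicity toward the 2HG-producing NT line was scored as %Activity, normalised to DMSO and no-cell wells, from CellTiter-Glo luminescence after 48 hours' treatment.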
TDP1 cell CPT – qHTS for Inhibitors of human tyrosyl-DNA phosphodiesterase 1 (TDP1): qHTS in cells in presence of CPT; chicken DT40 Tdp1-/-;hTDP1 cells + 20 nM CPT, ATP luminescence, 48 h; Potency, µM (doses to about 46.2 µM), for inactives: at the top dose activity change, negative = growth inhibition, usual class: inhibitors; actives 12% (n = 420,000); further: on the % scale 0 is the no-effect control and ±100 the full control effect; nearly all actives have a fitted effect of over 55% in size
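Cell growth measured by CellTiter-Glo luminescence after a minimum 48 h, 37 C compound exposure with 20 nM CPT in Tdp1-knockout DT40 cells stably expressing hTDP1, seeded 400/well; qHTS titration format.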
TGFb inhibitor – qHTS for Inhibitors of TGF-b. Potency, µM (titrated, usually from 46.1 µM), for the others: at the top dose activity, negative = inhibition, hits mostly inhibitors. HepG2 CAGA-GFP TGF-b/SMAD3 reporter, GFP fluorescence, 18 h; TGF-beta stimulated, 500 pg/mL final. actives 1.2% (n = 410,000). AID 588855, 2011; further: on the % scale 0 is the no-effect control and ±100 the full control effect; nearly all actives have a fitted effect of over 65% in size
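Smad-responsive CAGA-GFP expression was quantified in HEPG2 cells exposed to compounds and 500 pg/mL final TGF-beta for 18 h at 37 degrees C; unstimulated wells defined full inhibition.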
HT1080 IDH1KD tx – qHTS for induction of synthetic lethality in tumor cells producing 2HG: qHTS for the HT-1080-IDH1KD cell line. HT-1080 IDH1 knockdown viability, ATP luminescence, 48 h. Potency, µM (top dose mostly 46.1 µM), inactives show top-dose activity, negative = toxicity, most hits filed as cytotoxic. actives 2% (n = 360,000);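 further: 0% = DMSO wells and -100% = cell-free medium wells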
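IDH1KD HT-1080 cells, 750/well, RPMI + 5% FBS; compound pinned after 2 h settling; 48 h, 37 °C; CellTiter-Glo luminescence; % activity normalised to DMSO and no-cell wells; curves fitted, classed by r2 and efficacy.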
TDP1 cell noCPT – qHTS for Inhibitors of human tyrosyl-DNA phosphodiesterase 1 (TDP1): qHTS in cells in absence of CPT; AID 686978, 2013; actives 15% (n = 420,000); Potency, µM (titrated, usually from 46.2 µM), without a hit: at the top dose activity change, negative = growth inhibition, most hits filed as inhibitors; DT40 Tdp1-/- hTDP1 cells, no CPT, ATP luminescence, 48 h; further: on the % scale 0 is the no-effect control and ±100 the full control effect; nearly all actives have a fitted effect of over 55% in size
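Camptothecin absent (DMSO only). Human TDP1-complemented DT40 knockout cells, 400 cells/well, 37 °C for minimum 48 hr; ATP measured via CellTiter-Glo, 30 min dark incubation, luminescence.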
HepG2 viability – qHTS for Inhibitors of TGF-b: Cytotox Counterscreen; Potency, µM (titrated, usually from 46.1 µM), inactives show at the top dose activity change, negative = cytotoxicity, hits mostly cytotoxic; AID 588856, 2011; HepG2 CAGA-GFP viability, ATP luminescence, 18 h; actives 0.76% (n = 410,000)
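HepG2 CAGA-GFP cells (1000/well, DMEM with 1% FBS) received compound, then TGF-beta at 500 pg/mL final, and were incubated 18 hours at 37 degrees C. Viability was read by CellTiter-Glo luminescence. Media-only wells were set as complete cell-killing and DMSO as no toxicity.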
* hit, by the source's call; ? = inconclusive; · = no result shown; [ ] = another dose, or the depositor's remark. The call rests on the fitted dose curve; in most records, active means well fitted curve in the direction sought with a large enough effect; inconclusive means small, poorly fitted or top-dose-only effect, or another doubt; inactive means no such curve, though single readings can be large; an effect the other way counts as inactive or inconclusive. Potency means the concentration at half of the fitted maximal effect.

SMILES	HT1080-NT tox	TDP1 cell CPT	TGFb inhibitor	HT1080 IDH1KD tx	TDP1 cell noCPT	HepG2 viability
COc1ccc2nc(SC(C(=O)c3ccccc3)c3ccccc3)nc(C)c2c1 (configuration not stated)	1%	23µM*	-16%	11%	?	-9%
COc1ccc(NS(=O)(=O)c2cc(NC(=O)Cc3cccs3)ccc2C)cc1	21%	6%	-29%	21%	-1%	-16%
CC(C)c1cc(CNC(=O)CC2C(=O)NCCN2CC2CCCCC2)on1 (configuration not stated)	11%	3%	1%	5%	5%	5%
Clc1cccc(-n2ncc3c(NCCCn4ccnc4)ncnc32)c1	·	21µM*	10%	·	?	-46%
Cc1ccc(Oc2nnc(-c3ccc(C)cc3)c3ccccc23)cc1	14%	21µM*	0%	0%	15µM*	-2%
COc1cc(/C=C/CNC[C@H]2O[C@@H](n3cnc4c(N)ncnc43)[C@H](O)[C@@H]2O)ccc1O	2%	-30%	1%	12%	13µM*	-4%
O=C1c2ccccc2C(=O)c2c(NCCCN(CCO)CCO)cccc21	21µM*	?	?	?	21µM*	-31%
CC(C)CC(C(=O)O)N(Cc1ccccc1)Cc1ccccc1 (configuration not stated)	-3%	-10%	5%	12%	?	-3%
C#CCN(C[C@H]1[C@H](OC(=O)NCc2ccc(OC)c(OC)c2)[C@H](OC(=O)NCc2ccc(OC)c(OC)c2)C[C@H]2C(=O)N(c3ccccc3)C(=O)[C@@H]12)S(=O)(=O)c1ccc(C)cc1	-3%	-22%	1%	-1%	?	-31%
O=C(NCc1cccnc1)C1CC(c2ccccc2Cl)=NO1 (configuration not stated)	-22%	?	-1%	-4%	?	0%
COc1ccc(C(=O)c2cn(Cc3cccc(C)c3)c3cc4c(cc3c2=O)OCO4)cc1	·	16µM*	-5%	·	26µM*	9%
COc1ccccc1N1C(=O)c2cccc3c(Cl)ccc(c23)C1=O	3%	?	?	6%	13µM*	-20%
CN(C)c1ncc2nc(-c3ccc(F)cc3)c(=O)n(C3CC3)c2n1	·	-2%	·	·	0%	·
C[C@@H]1CN([C@H](C)CO)C(=O)CCCn2nncc2CO[C@@H]1CN(C)S(=O)(=O)c1ccc2ccccc2c1	-13%	-15%	-4%	-7%	?	-32%
CC(C)(CO)[C@@H](O)C(=O)NCCCC(=O)O	·	0%	·	·	-8%	·
CCOc1ccc(C(=O)NCC(=O)OCc2nnc(-c3ccccc3)o2)cc1OCC	16%[9.24 µM]	-2%	5%	10%	12%	12%
CC(C)c1ccc(C(O)P(=O)(OC2CCCCC2)OC2CCCCC2)cc1 (configuration not stated)	?	?	?	?	?	-133%
O=C(O)Cc1cccc(-c2cc(CCCCCCc3ccc(O[C@H]4O[C@H](CO)[C@@H](O)[C@H](O)[C@@H]4O)c(-c4cccc(CC(=O)O)c4)c3)ccc2O[C@H]2O[C@H](CO)[C@@H](O)[C@H](O)[C@@H]2O)c1	·	2%	·	·	9%	·
Cc1ccccc1C(=O)Nc1ccc(C(=O)N/N=C/c2ccc(O)cc2)cc1	8.2µM*	?	6%	?	?	-29%
COc1ccc2c(c1)-c1nc(-n3ncc(C(=O)N(C)CC4CCCN(C)C4)c3C3CC3)ncc1CC2 (configuration not stated)	·	16%	·	·	-12%	·
CCOc1ccccc1NC(=O)Cc1noc2ccc(C)cc12	·	-12%	10%	·	?	-11%
Cc1ccc(NS(=O)(=O)c2cccc(C(=O)Nc3cccnc3)c2)c(C)c1	-8%	?	-5%	0%	15µM*	-15%
Cc1cc(C)n2c(Nc3c(C)cccc3C)c(-c3cccnc3)nc2n1	8%	6%	·	9%	-19%	·

Source: PubChem BioAssay (National Center for Advancing Translational Sciences (NCATS))
